Source: PubChem BioAssay (NCATS)
Results filed as inconclusive are left out. Calls of active or inactive are those of the source. The call rests on the fitted dose curve; in most records, active means well fitted curve in the direction sought with a large enough effect; inconclusive means small, poorly fitted or top-dose-only effect, or another doubt; inactive means no such curve, though single readings can be large; an effect the other way counts as inactive or inconclusive.

How the values were obtained:
[1] = Quantitative High-Throughput drug screen in 47 multiple myeloma cell lines against the NCATS MIPE library collection: KMS12BM_JCRB cell viability assay (AID 1918971); further: nearly all actives have a fitted effect of over 35% in size
In short: (§1)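 Myeloma cell lines, 500 cells per well, exposed to MIPE 4.0 library compounds for 48 h at 37C, 5% CO2. Viability from ATP by CellTiter-Glo luminescence; normalised to DMSO (100%) and media-only (0%) wells.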

[2] = Quantitative High-Throughput drug screen in 47 multiple myeloma cell lines against the NCATS MIPE library collection: KMS20_JCRB cell viability assay (AID 1918973); further: nearly all actives have a fitted effect of over 45% in size
In short: (§2)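 Relative luminescence from CellTiter-Glo served as the viability signal, referenced to DMSO-treated (100%) and cell-free medium (0%) controls. Treatment lasted 48 hours at 37C with 500 cells per well.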

[3] = Quantitative High-Throughput drug screen in 47 multiple myeloma cell lines against the NCATS MIPE library collection: KMS26_JCRB cell viability assay (AID 1918975); further: nearly all actives have a fitted effect of over 45% in size
In short: as §1

[4] = Quantitative High-Throughput drug screen in 47 multiple myeloma cell lines against the NCATS MIPE library collection: KMS34_JCRB cell viability assay (AID 1918985); further: nearly all actives have a fitted effect of over 40% in size
In short: (§3)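 500 cells/well; MIPE 4.0 drugs pin-transferred; 48 h, 37C, 5% CO2. CellTiter-Glo, 5 min RT, luminescence. Controls: DMSO 100%, media 0%.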

[5] = Quantitative High-Throughput drug screen in 47 multiple myeloma cell lines against the NCATS MIPE library collection: OCIMY7_PLB cell viability assay (AID 1918987); conditions: OCI-MY7 myeloma viability, CellTiter-Glo ATP, 48 h; viability (% of DMSO): at 45.8 µM (top of the series); further: nearly all actives have a fitted effect of over 65% in size
In short: as §3

[6] = Quantitative High-Throughput drug screen in 47 multiple myeloma cell lines against the NCATS MIPE library collection: OCIMY5_PLB cell viability assay (AID 1918988); further: nearly all actives have a fitted effect of over 65% in size
In short: as §3

[7] = Quantitative High-Throughput drug screen in 47 multiple myeloma cell lines against the NCATS MIPE library collection: OPM1_PLB cell viability assay (AID 1918989); further: nearly all actives have a fitted effect of over 40% in size
In short: as §3

[8] = Quantitative High-Throughput drug screen in 47 multiple myeloma cell lines against the NCATS MIPE library collection: SKMM1_PLB cell viability assay (AID 1919863); conditions: SKMM1 myeloma viability, CellTiter-Glo ATP, 48 h; viability: stronger effect = lower value; further: nearly all actives have a fitted effect of over 35% in size
In short: as §3

[9] = Quantitative High-Throughput drug screen in 47 multiple myeloma cell lines against the NCATS MIPE library collection: U266_ATCC cell viability assay (AID 1919864); further: nearly all actives have a fitted effect of over 35% in size
In short: as §3

[10] = Quantitative High-Throughput drug screen in 47 multiple myeloma cell lines against the NCATS MIPE library collection: MMM1_PLB cell viability assay (AID 1918976); further: nearly all actives have a fitted effect of over 35% in size
In short: as §3

[11] = Quantitative High-Throughput drug screen in 47 multiple myeloma cell lines against the NCATS MIPE library collection: NCIH929_DSMZ cell viability assay (AID 1918978); further: nearly all actives have a fitted effect of over 35% in size
In short: as §3

[12] = Quantitative High-Throughput drug screen in 47 multiple myeloma cell lines against the NCATS MIPE library collection: MM1R_ATCC cell viability assay (AID 1918981); further: nearly all actives have a fitted effect of over 35% in size
In short: as §3

[13] = Quantitative High-Throughput drug screen in 47 multiple myeloma cell lines against the NCATS MIPE library collection: KMS28PE_JCRB cell viability assay (AID 1918983); further: nearly all actives have a fitted effect of over 35% in size
In short: as §3

[14] = Quantitative High-Throughput drug screen in 47 multiple myeloma cell lines against the NCATS MIPE library collection: MOLP8_DSMZ cell viability assay (AID 1918977); further: nearly all actives have a fitted effect of over 45% in size
In short: as §3

[15] = Quantitative High-Throughput drug screen in 47 multiple myeloma cell lines against the NCATS MIPE library collection: OCIMY1_PLB cell viability assay (AID 1918979); further: nearly all actives have a fitted effect of over 35% in size
In short: as §3

[16] = Quantitative High-Throughput drug screen in 47 multiple myeloma cell lines against the NCATS MIPE library collection: LP1_DSMZ cell viability assay (AID 1918982); further: nearly all actives have a fitted effect of over 35% in size
In short: as §3

[17] = Quantitative High-Throughput drug screen in 47 multiple myeloma cell lines against the NCATS MIPE library collection: L363_DSMZ cell viability assay (AID 1918984); conditions: L363 myeloma viability, CellTiter-Glo ATP luminescence, 48 h; viability (% of control): at 45.8 µM (top of the series); further: nearly all actives have a fitted effect of over 40% in size
In short: as §3

[18] = Quantitative High-Throughput drug screen in 47 multiple myeloma cell lines against the NCATS MIPE library collection: MM1S_ATCC cell viability assay (AID 1918980); further: nearly all actives have a fitted effect of over 45% in size
In short: as §3

[19] = Quantitative High-Throughput drug screen in 47 multiple myeloma cell lines against the NCATS MIPE library collection: KMS21BM_JCRB cell viability assay (AID 1918974); conditions: ATP luminescence, 48 h; viability: at 45.8 µM (top of the series)
In short: as §2

Measured: Potency
Potency means the concentration at half of the fitted maximal effect.

CO[C@@H]1C(N(C)C(=O)c2ccccc2)C[C@H]2O[C@]1(C)n1c3ccccc3c3c4c(c5c6ccccc6n2c5c31)C(=O)NC4=O (some centres not stated)
active: [2] 3.72 µM | [3] 1.32 µM | [4] 3.32 µM | [5] 0.935 µM | [6] 5.26 µM | [7] 4.18 µM | [8] 11.8 µM | [9] 13.2 µM
inactive: [1]

Cn1c(=O)c(Oc2ccc(F)cc2F)cc2cnc(NC3CCOCC3)nc21
active: [1] 16.6 µM | [10] 1.87 µM | [12] 7.43 µM | [4] 1.32 µM | [6] 18.7 µM
inactive: [2] | [3] | [11] | [13] | [9]

CS(=O)(=O)c1ccc(C2=C(c3ccccc3)C(=O)OC2)cc1
inactive: [1] | [2] | [3] | [14] | [11] | [15] | [12] | [16] | [13] | [17] | [4] | [7]

CC(O)=C(C#N)C(=O)Nc1ccc(C(F)(F)F)cc1
inactive: [15] | [17]
active: [1] 14.8 µM | [3] 18.7 µM | [10] 3.72 µM | [18] 16.6 µM | [12] 16.6 µM | [4] 18.7 µM | [6] 16.6 µM | [7] 16.6 µM | [8] 18.7 µM

O=C1C(c2c(O)[nH]c3ccccc23)=Nc2ccccc21
inactive: [15] | [17] | [7]
active: [1] 5.9 µM | [3] 2.96 µM | [10] 2.09 µM | [18] 0.118 µM | [12] 1.48 µM | [13] 9.35 µM | [4] 7.43 µM | [6] 1.32 µM | [9] 1.66 µM

CC(C)c1c(C(=O)Nc2ccccc2)c(-c2ccccc2)c(-c2ccc(F)cc2)n1CC[C@H](O)C[C@@H](O)CC(=O)O
inactive: [3] | [15]
active: [1] 13.2 µM | [10] 8.33 µM | [18] 16.6 µM | [12] 10.5 µM | [16] 20.9 µM | [13] 18.7 µM | [5] 4.69 µM | [7] 6.62 µM

O[C@@H](COc1cccc2ncccc12)CN1CCN(C2c3ccccc3[C@@H]3[C@H](c4ccccc42)C3(F)F)CC1 (some centres not stated)
active: [1] 23.5 µM | [3] 20.9 µM | [10] 26.4 µM | [11] 11.8 µM | [18] 7.43 µM | [12] 18.7 µM | [13] 23.5 µM | [5] 7.43 µM | [6] 18.7 µM | [7] 23.5 µM | [8] 23.5 µM | [9] 8.33 µM

NCC1CCC(C(=O)O)CC1 (configuration not stated)
inactive: [1] | [3] | [11] | [15] | [12] | [13] | [17] | [4] | [7]
active: [10] 0.0148 µM | [9] 5.9 µM

CC[C@]1(O)C[C@H]2CN(CCC3=c4ccccc4=N[C]3[C@@](C(=O)OC)(c3cc4c(cc3OC)N(C)[C@H]3[C@@](O)(C(N)=O)[C@H](O)[C@]5(CC)C=CCN6CC[C@]43[C@@H]65)C2)C1
active: [1] 0.0047 µM | [19] 0.0935 µM | [3] 0.0662 µM | [10] 0.132 µM | [14] 0.148 µM | [11] 0.166 µM | [15] 0.662 µM | [18] 0.235 µM | [12] 0.0662 µM | [16] 0.0083 µM | [4] 0.0053 µM | [5] 0.0662 µM | [8] 0.0148 µM | [9] 0.0935 µM

COc1cc2c(cc1Cc1cccc(Cl)c1F)c(=O)c(C(=O)O)cn2[C@H](CO)C(C)C
active: [1] 6.62 µM | [3] 20.9 µM | [10] 16.6 µM | [14] 13.2 µM | [11] 18.7 µM | [18] 16.6 µM | [4] 20.9 µM | [5] 18.7 µM | [6] 7.43 µM

OC1CCC(Nc2ncc3nc(Nc4c(F)cc(F)cc4F)n([C@@H]4CCOC4)c3n2)CC1 (some centres not stated)
inactive: [3] | [13]
active: [1] 23.5 µM | [19] 4.69 µM | [14] 11.8 µM | [18] 11.8 µM | [12] 10.5 µM | [17] 5.26 µM | [4] 23.5 µM

COc1ccnc(CS(=O)c2nc3ccc(OC(F)F)cc3[nH]2)c1OC (configuration not stated)
active: [11] 18.7 µM
inactive: [1] | [2] | [15] | [12] | [16] | [13] | [4] | [6] | [9]

N=C1SC(=Cc2ccc(-c3ccc4c(c3)C(=O)NC4=O)o2)C(=O)N1c1ccc(Br)cc1
active: [1] 4.18 µM | [3] 4.18 µM | [10] 3.32 µM | [14] 3.72 µM | [15] 4.18 µM | [18] 26.4 µM | [12] 4.18 µM | [16] 2.96 µM | [13] 4.69 µM | [4] 2.64 µM | [6] 2.96 µM | [8] 3.32 µM
inactive: [17]
